The text below walks through data of publication PMC7862700, “An all-to-all approach to the identification of sequence-specific readers for epigenetic DNA modifications on cytosine”.

Holding throughout (assay): DAPPL (digital affinity profiling via proximity ligation, sequencing); 10 mM Tris-HCl pH 7.5, 50 mM NaCl, 1 mM DTT, 4% glycerol, room temperature, 30 min; GST-TFs on glutathione beads, 16-mer random dsDNA library, 0.1% formaldehyde crosslink after washing; high values mean tight binding
In experiment [1] the target is T1, FLI1 (Homo sapiens, UniProt Q01543 1-452).
T1 sequence: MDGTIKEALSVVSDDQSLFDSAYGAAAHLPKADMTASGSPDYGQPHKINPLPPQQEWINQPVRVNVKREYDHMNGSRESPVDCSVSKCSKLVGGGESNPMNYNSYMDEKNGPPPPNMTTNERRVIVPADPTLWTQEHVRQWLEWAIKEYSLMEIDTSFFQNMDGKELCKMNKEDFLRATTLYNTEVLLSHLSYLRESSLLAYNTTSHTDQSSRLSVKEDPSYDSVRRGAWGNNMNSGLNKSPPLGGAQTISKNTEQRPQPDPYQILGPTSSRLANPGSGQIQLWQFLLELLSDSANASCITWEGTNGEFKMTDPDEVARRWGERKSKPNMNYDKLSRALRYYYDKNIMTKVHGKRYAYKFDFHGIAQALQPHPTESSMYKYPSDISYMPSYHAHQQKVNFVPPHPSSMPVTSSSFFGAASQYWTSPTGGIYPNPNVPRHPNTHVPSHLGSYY
As to conditions: protein: recombinant; tags: N-terminal GST; dsDNA, one strand shown. Put shortly: (§1)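 Sequencing on an Illumina NextSeq500 followed washing, crosslinking with 0.1% formaldehyde, proximity ligation (BsaI/T4 ligase, 1 h, 37 °C) and PCR amplification of pools that had been incubated for 30 min at room temperature with 200 nmole of a random double-stranded 16-mer DNA library in Tris/NaCl/DTT/glycerol buffer. Each pool held DNA-barcoded human transcription factors, expressed in yeast as GST fusions and captured on glutathione beads, plus a tag-only sample. Binding signal is a hexamer's read frequency for a factor divided by its frequency in the tag-only sample.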

Experiment [2] has as its target T2, ELK1 (Homo sapiens, UniProt P19419 1-428).
T2 sequence: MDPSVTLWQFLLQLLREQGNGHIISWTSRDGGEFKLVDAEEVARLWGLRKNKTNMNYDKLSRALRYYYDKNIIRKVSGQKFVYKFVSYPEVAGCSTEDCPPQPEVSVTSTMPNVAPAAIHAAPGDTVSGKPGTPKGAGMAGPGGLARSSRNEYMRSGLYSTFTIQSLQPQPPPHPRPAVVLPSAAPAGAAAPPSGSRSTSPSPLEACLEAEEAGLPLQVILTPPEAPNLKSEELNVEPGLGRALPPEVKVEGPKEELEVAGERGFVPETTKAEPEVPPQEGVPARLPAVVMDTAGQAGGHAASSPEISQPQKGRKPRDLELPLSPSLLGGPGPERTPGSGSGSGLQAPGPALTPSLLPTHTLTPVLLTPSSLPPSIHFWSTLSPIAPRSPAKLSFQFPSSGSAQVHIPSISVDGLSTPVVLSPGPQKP
As to conditions: protein: recombinant; tags: N-terminal GST; dsDNA, one strand shown. Put shortly:
as §1

For experiment [3], the target named is T3, GABPA (Homo sapiens, UniProt Q06546 1-454).
T3 sequence: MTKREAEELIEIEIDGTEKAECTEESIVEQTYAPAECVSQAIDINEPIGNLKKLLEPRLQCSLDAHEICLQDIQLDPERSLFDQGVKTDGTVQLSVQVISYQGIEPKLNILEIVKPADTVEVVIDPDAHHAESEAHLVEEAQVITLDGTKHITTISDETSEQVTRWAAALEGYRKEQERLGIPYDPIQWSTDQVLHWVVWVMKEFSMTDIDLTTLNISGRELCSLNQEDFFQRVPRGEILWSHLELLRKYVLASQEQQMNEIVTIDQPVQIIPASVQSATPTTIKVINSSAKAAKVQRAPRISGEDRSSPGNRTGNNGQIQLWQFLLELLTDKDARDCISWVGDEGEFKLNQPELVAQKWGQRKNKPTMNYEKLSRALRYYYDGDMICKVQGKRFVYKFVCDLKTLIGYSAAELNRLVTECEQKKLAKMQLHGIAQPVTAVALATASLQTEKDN
Particulars: protein: recombinant; tags: N-terminal GST; dsDNA, one strand shown. Put shortly:
as §1

Experiment [4] addresses T4, ERG (Homo sapiens, UniProt P11308 1-479).
T4 sequence: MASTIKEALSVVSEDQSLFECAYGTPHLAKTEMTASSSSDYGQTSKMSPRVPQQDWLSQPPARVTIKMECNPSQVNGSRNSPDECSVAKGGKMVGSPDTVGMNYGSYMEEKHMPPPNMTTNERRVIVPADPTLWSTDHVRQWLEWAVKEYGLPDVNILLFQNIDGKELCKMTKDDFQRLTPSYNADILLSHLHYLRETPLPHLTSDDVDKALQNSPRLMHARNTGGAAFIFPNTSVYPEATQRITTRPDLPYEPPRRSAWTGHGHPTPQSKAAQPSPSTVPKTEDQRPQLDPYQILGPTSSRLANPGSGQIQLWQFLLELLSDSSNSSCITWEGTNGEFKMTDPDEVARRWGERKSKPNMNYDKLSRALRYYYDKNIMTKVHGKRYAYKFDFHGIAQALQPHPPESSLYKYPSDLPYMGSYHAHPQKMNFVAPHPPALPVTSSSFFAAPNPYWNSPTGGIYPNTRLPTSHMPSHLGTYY
Particulars: protein: recombinant; tags: N-terminal GST; dsDNA, one strand shown. A digest of the protocol:
as §1

For experiment [5], the target named is ELF1 (Homo sapiens, UniProt P32519 1-619). As to conditions: protein: recombinant; tags: N-terminal GST; dsDNA, one strand shown. A digest of the protocol: as §1
Experiment [6] deals with T5, EHF (Homo sapiens, UniProt Q9NZC4 1-300).
T5 sequence: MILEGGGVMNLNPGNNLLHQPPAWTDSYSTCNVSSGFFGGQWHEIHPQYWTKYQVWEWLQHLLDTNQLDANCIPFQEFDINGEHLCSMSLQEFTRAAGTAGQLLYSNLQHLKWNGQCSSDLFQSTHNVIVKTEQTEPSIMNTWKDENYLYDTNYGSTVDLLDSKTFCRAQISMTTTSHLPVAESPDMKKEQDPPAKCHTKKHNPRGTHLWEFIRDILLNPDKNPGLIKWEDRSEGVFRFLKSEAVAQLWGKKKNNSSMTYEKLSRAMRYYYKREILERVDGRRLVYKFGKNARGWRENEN
As to conditions: protein: recombinant; tags: N-terminal GST; dsDNA, one strand shown. Put shortly:
as §1

The target of experiment [7] is SPI1 (Homo sapiens, UniProt P17947 1-270). As to conditions: protein: recombinant; tags: N-terminal GST; dsDNA, one strand shown. A digest of the protocol:
as §1

The target of experiment [8] is SPIB (Homo sapiens, UniProt Q01892 1-262). As to conditions: protein: recombinant; tags: N-terminal GST; dsDNA, one strand shown. Put shortly:
as §1

Experiment [9] has as its target T6, ELK3 (Homo sapiens, UniProt P41970 1-407).
T6 sequence: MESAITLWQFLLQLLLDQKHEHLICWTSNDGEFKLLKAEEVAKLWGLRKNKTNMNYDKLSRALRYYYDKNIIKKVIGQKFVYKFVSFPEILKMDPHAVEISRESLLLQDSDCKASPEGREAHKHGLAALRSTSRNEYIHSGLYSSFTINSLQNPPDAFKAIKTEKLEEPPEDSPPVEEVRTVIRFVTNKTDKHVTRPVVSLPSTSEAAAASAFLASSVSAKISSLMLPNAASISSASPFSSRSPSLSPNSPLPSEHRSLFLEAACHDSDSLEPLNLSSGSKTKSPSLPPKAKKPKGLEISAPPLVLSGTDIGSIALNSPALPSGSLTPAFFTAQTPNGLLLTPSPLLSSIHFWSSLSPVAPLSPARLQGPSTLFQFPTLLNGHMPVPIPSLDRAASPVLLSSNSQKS
As to conditions: protein: recombinant; tags: N-terminal GST; dsDNA, one strand shown. Put shortly:
as §1

The target in experiment [10] is T7, FEV (Homo sapiens, UniProt Q99581 1-238).
T7 sequence: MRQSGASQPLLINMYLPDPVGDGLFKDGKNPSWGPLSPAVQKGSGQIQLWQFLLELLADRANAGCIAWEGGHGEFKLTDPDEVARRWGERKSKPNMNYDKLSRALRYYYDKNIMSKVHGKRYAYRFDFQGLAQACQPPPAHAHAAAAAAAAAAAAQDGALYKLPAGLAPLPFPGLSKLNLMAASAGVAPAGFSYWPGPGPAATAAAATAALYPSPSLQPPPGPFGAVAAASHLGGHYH
Particulars: protein: recombinant; tags: N-terminal GST; dsDNA, one strand shown. Put shortly: as §1

The target in experiment [11] is ETV5 (Homo sapiens, UniProt P41161 1-510). Particulars: protein: recombinant; tags: N-terminal GST; dsDNA, one strand shown. Put shortly:
as §1

Experiment [12] concerns the target HSF1 (Homo sapiens, UniProt Q00613 1-529). Particulars: protein: recombinant; tags: N-terminal GST; chain copies: 3; dsDNA, one strand shown. Put shortly: as §1
Experiment [13] addresses T8, SPIC (Homo sapiens, UniProt Q8N5J4 1-248).
T8 sequence: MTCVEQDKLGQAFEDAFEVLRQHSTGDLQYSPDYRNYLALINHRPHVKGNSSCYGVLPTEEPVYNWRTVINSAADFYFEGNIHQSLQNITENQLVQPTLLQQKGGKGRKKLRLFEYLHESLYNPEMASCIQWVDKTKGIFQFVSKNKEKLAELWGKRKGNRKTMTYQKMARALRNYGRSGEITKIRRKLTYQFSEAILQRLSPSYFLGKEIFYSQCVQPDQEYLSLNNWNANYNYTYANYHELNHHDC
Particulars: protein: recombinant; tags: N-terminal GST; dsDNA, one strand shown. Put shortly: as §1

Experiment [14] concerns the target ELF4 (Homo sapiens, UniProt Q99607 1-663). Particulars: protein: recombinant; tags: N-terminal GST; dsDNA, one strand shown. Put shortly:
as §1

In experiment [15] the target is T9, ELK4 (Homo sapiens, UniProt P28324-2 1-405).
T9 sequence: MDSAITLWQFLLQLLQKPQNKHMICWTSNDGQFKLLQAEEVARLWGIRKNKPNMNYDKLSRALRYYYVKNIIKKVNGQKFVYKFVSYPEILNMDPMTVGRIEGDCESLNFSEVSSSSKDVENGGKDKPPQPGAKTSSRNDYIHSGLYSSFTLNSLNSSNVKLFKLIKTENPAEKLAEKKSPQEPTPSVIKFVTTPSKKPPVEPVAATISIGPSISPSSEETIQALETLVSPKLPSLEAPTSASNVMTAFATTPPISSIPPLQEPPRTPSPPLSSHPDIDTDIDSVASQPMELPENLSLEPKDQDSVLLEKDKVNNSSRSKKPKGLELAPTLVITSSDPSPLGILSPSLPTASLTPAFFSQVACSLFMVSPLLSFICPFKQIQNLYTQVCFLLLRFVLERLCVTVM
Particulars: protein: recombinant; tags: N-terminal GST; dsDNA, one strand shown. Put shortly:
as §1

In experiment [16] the target is T10, ETV2 (Homo sapiens, UniProt O00321 1-342).
T10 sequence: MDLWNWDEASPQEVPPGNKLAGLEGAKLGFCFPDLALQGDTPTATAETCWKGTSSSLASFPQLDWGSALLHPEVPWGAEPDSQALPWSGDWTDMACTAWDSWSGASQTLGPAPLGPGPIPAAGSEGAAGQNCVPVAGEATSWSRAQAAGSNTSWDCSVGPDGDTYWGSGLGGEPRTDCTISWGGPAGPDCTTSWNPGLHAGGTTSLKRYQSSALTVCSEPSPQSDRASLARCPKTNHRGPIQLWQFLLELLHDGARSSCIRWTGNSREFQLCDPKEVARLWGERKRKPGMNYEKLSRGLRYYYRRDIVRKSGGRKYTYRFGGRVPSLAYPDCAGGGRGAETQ
Particulars: protein: recombinant; tags: N-terminal GST; dsDNA, one strand shown. A digest of the protocol:
as §1

The target in experiment [17] is CRX (Homo sapiens, UniProt O43186 1-299). As to conditions: protein: recombinant; tags: N-terminal GST; dsDNA, one strand shown. Put shortly: as §1
The target in experiment [18] is ETV1 (Homo sapiens, UniProt P50549 1-477). As to conditions: protein: recombinant; tags: N-terminal GST; dsDNA, one strand shown. A digest of the protocol:
as §1

ETV1, sequence (P50549 whole entry): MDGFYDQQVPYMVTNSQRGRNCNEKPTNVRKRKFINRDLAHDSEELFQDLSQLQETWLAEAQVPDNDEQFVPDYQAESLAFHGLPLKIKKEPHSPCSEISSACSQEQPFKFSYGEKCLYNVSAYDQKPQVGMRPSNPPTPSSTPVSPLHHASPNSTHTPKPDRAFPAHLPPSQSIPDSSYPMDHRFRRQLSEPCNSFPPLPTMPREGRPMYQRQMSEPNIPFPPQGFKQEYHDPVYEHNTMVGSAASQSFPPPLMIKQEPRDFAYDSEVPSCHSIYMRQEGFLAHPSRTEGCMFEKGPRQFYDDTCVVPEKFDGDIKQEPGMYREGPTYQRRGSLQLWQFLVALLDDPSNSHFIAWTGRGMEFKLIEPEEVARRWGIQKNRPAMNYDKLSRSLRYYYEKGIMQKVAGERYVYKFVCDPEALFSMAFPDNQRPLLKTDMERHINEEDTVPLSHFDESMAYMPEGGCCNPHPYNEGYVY
HSF1, sequence (Q00613 whole entry): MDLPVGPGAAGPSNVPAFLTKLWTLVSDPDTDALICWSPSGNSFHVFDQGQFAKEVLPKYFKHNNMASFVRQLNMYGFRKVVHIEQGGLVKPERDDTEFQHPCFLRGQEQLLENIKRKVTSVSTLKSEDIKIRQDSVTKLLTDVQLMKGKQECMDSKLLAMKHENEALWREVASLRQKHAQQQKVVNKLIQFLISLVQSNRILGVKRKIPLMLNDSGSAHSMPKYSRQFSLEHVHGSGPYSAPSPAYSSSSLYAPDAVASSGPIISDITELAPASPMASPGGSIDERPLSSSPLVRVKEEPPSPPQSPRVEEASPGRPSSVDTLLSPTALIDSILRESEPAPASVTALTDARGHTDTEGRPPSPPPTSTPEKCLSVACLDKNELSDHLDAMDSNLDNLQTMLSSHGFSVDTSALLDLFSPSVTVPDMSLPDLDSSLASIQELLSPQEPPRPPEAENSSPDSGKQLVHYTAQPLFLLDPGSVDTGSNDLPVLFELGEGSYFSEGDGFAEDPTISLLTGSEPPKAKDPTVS
CRX, sequence (O43186 whole entry): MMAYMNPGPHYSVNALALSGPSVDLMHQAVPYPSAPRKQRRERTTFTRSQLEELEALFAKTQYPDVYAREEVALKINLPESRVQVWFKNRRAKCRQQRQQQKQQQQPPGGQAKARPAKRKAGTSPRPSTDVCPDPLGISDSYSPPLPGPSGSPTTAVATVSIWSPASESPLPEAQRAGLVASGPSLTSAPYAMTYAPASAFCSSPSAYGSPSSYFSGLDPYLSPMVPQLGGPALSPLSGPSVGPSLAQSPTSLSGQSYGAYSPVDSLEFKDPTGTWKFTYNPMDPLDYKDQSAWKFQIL
ETV5, sequence (P41161 whole entry): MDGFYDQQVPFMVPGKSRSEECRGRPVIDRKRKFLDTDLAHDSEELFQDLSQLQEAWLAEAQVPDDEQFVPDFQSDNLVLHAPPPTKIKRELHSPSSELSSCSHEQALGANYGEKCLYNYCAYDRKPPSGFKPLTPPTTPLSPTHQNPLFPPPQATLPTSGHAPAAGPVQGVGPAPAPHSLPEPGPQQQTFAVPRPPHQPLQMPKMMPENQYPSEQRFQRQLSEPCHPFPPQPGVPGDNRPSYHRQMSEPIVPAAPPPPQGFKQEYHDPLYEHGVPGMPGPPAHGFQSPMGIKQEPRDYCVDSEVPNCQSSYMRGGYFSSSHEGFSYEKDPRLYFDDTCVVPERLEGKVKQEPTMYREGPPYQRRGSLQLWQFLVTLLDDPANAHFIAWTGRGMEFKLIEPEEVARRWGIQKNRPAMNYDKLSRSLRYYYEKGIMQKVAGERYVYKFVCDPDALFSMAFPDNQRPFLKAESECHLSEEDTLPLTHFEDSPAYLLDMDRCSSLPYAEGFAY
ELF1, sequence (P32519 whole entry): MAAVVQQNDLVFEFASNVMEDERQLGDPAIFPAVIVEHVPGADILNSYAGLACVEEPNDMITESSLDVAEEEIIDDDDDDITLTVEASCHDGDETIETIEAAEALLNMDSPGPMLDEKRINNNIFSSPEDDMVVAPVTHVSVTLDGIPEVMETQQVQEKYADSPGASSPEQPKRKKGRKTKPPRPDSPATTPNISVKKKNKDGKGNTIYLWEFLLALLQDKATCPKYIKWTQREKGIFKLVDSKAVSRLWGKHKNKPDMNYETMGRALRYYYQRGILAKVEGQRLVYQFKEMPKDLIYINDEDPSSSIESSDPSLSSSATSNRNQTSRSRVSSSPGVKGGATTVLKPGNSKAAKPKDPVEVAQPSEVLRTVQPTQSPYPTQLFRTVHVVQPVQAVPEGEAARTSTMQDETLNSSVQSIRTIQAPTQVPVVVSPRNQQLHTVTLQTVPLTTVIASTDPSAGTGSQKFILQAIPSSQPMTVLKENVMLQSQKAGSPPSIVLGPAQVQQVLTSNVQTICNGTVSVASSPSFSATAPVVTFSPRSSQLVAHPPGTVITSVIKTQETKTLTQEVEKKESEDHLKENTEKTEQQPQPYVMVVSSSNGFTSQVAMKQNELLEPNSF
ELF4, sequence (Q99607 whole entry): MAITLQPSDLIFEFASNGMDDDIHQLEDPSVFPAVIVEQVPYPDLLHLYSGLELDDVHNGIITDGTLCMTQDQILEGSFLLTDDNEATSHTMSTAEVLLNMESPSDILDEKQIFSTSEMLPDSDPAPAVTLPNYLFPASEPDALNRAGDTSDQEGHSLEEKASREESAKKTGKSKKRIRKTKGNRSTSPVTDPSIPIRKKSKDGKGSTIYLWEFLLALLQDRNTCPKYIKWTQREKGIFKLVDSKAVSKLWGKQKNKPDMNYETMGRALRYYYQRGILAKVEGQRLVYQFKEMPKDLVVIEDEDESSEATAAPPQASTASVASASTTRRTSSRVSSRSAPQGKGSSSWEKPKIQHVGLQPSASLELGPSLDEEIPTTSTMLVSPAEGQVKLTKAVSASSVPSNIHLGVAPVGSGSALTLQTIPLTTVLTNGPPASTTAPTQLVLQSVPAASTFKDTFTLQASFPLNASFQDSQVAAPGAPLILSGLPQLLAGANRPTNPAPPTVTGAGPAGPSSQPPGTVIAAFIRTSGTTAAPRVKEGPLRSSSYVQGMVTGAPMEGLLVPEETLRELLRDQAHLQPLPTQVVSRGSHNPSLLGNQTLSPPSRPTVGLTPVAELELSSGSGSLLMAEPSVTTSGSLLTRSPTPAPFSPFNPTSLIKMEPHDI
SPIB, sequence (Q01892 whole entry): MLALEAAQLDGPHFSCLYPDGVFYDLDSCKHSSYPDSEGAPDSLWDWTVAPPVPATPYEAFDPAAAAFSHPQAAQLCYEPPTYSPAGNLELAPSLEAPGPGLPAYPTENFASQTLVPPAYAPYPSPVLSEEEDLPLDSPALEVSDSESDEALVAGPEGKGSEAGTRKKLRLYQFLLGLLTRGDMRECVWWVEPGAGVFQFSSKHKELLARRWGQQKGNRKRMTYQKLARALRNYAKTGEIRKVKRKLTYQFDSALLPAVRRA

As to TCTGTA, the binding signal in experiment [1] was 1.23 fold enrichment (6-mer frequency, TF over GST control); in experiment [2], 1.19 fold enrichment (6-mer frequency, TF over GST control); in experiment [3], 1.2 fold enrichment (6-mer frequency, TF over GST control); in experiment [4], 1.11 fold enrichment (6-mer frequency, TF over GST control); in experiment [5] it was 1.18 fold enrichment (6-mer frequency, TF over GST control); in [6], 1.15 fold enrichment (6-mer frequency, TF over GST control). The binding signal in experiment [7] is 1.16 fold enrichment (6-mer frequency, TF over GST control); in [8] it was 1.19 fold enrichment (6-mer frequency, TF over GST control); in experiment [9], 1.2 fold enrichment (6-mer frequency, TF over GST control); in experiment [10] it was 1.24 fold enrichment (6-mer frequency, TF over GST control); in experiment [11], 1.19 fold enrichment (6-mer frequency, TF over GST control); in [12], 1.31 fold enrichment (6-mer frequency, TF over GST control). Further, the binding signal in experiment [13] was 1.39 fold enrichment (6-mer frequency, TF over GST control); in experiment [14], 1.18 fold enrichment (6-mer frequency, TF over GST control); in [15], 1.3 fold enrichment (6-mer frequency, TF over GST control); in [16] it was 1.28 fold enrichment (6-mer frequency, TF over GST control); in [17] it was 1.34 fold enrichment (6-mer frequency, TF over GST control); in experiment [18] it was 1.28 fold enrichment (6-mer frequency, TF over GST control).
